The source of these data is PubChem BioAssay (EPA / NIEHS).

Each structure is given as a SMILES string. Results filed as inconclusive are left out. Activity calls are given as the source filed them. Rule for the calls: active = hit-call score of the fitted dose curve at least 0.9, where 1 is the maximum; inconclusive = response in the unintended direction; inactive = score below 0.9.

In assay [1] the target is human Histamine 1 Receptor (H1), HRH1 (gene 3269) (UniProt P35367). Nature of the assay: NVS_GPCR_hH1: NovaScreen (NVS) G Protein-Coupled Receptor Assay for human Histamine 1 Receptor (H1) (AID 2283268). The essentials:
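Filter-based scintillation detection of radioligand binding to human H1, 1 h incubation; chemicals screened in duplicate at 25 uM, then concentration-response; signal loss relative to DMSO taken as activity.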

Assay [2] has as its target D(1A) dopamine receptor (Homo sapiens) (UniProt P21728). Nature of the assay: NVS_GPCR_hDRD1: NovaScreen (NVS) G Protein-Coupled Receptor Assay for human Dopamine Receptor D1 (DRD1) (AID 2283269). Put shortly:
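HEK293-derived receptor preparation; radioligand competitive displacement; 1 h; filtration + scintillation counting. DMSO = negative control/baseline. Primary: 25 uM, duplicate; secondary: concentration–response for actives.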

Assay [3] addresses human Dopamine Receptor D4.4 (DRD4.4), DRD4 (gene 1815) (UniProt P21917). Nature of the assay: NVS_GPCR_hDRD4.4: NovaScreen (NVS) G Protein-Coupled Receptor Assay for human Dopamine Receptor D4.4 (DRD4.4) (AID 2283264). The essentials:
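Filter-binding assay with a tritiated or iodinated ligand, cell-free receptor prepared from CHO, 1 hour. Loss of bound radioactivity versus DMSO; single 25 uM duplicate screen, then concentration-response for actives.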

For assay [4], the target named is human Opioid Receptor Delta 1 (Opiate D1), OPRD1 (gene 4985) (UniProt P41143). Nature of the assay: NVS_GPCR_hOpiate_D1: NovaScreen (NVS) G Protein-Coupled Receptor Assay for human Opioid Receptor Delta 1 (Opiate D1) (AID 2283280). The essentials:
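Membrane preparations from CHO cells bearing the human receptor were incubated 1 h with test chemical, and bound radioligand was counted after filtration. Actives from 25 uM duplicate screening were retested in concentration-response.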

For assay [5], the target named is Muscarinic acetylcholine receptor M1 (Homo sapiens) (UniProt P11229). The assay can be described thus: NVS_GPCR_hM1: NovaScreen (NVS) G Protein-Coupled Receptor Assay for human Muscarinic, M1 Receptor (AID 2283270). Put shortly:
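Actives from a duplicate 25 uM single-point screen were retested in concentration series. Binding measured as displacement of a radioligand from CHO-derived receptor preparation, 1 h incubation, filtration and scintillation counting, analysed as signal loss against DMSO.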

The target in assay [6] is human Neurotensin Receptor (NTS), NTSR1 (gene 4923) (UniProt P30989). The assay can be described thus: NVS_GPCR_hNTS: NovaScreen (NVS) G Protein-Coupled Receptor Assay for human Neurotensin Receptor (NTS) (AID 2283279). Put shortly: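 Compounds competed with a radiolabelled ligand for binding to CHO-derived human neurotensin receptor; bound signal counted after filtration, 1 h. Screened first at a single concentration of 25 uM in duplicate, then concentration series to 50 uM maximum for actives.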

The target in assay [7] is Muscarinic acetylcholine receptor M3 (Homo sapiens) (UniProt P20309). Nature of the assay: NVS_GPCR_hM3: NovaScreen (NVS) G Protein-Coupled Receptor Assay for human Muscarinic, M3 Receptor (AID 2283272). Put shortly:
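Radioligand displacement binding on human M3 receptor in CHO-derived membranes, 1 h incubation, filter-based scintillation counting. Primary screen in duplicate at 25 uM; actives followed up in concentration series; loss of signal versus DMSO.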

The target of assay [8] is human Dopamine Receptor D2 (DRD2), DRD2 (gene 1813) (UniProt P14416). Nature of the assay: NVS_GPCR_hDRD2s: NovaScreen (NVS) G Protein-Coupled Receptor Assay for human Dopamine Receptor D2 (DRD2) (AID 2283266). The essentials:
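Test compound (25 uM, duplicate in the primary screen; concentration series at follow-up) competed with radioligand for human DRD2 in CHO-derived membrane protein. Filter-based scintillation counting was done 1.5 hours after dosing, with loss of signal analysed against DMSO.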

In assay [9] the target is human Neuropeptide Receptor Y1 (NPY1), NPY1R (gene 4886) (UniProt P25929). The assay can be described thus: NVS_GPCR_hNPY1: NovaScreen (NVS) G Protein-Coupled Receptor Assay for human Neuropeptide Receptor Y1 (NPY1) (AID 2283276). Put shortly:
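Displacement of specific radioligand from NPY1 receptor of SK-N-MC origin, read by filtration and scintillation after 1 h. Compounds first tested at 25 uM in duplicate, then actives in concentration series; signal loss relative to DMSO.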

For assay [10], the target named is human Neurokinin, NK2 Receptor, TACR2 (gene 6865) (UniProt P21452). Nature of the assay: NVS_GPCR_hNK2: NovaScreen (NVS) G Protein-Coupled Receptor Assay for human Neurokinin, NK2 Receptor (AID 2283278).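 Note: actives reduce bound radioligand signal relative to DMSO baseline.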 The essentials: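 Filter-based scintillation counting measured radioligand bound to receptor extracted from CHO cells, 4 hours after compound addition. Chemicals screened first at 25 uM in duplicate, with actives retested in concentration series relative to DMSO.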

The target in assay [11] is human Leukotriene B4 Receptor 1 (LTB4-BLT1), LTB4R (gene 1241) (UniProt Q15722). The assay can be described thus: NVS_GPCR_hLTB4_BLT1: NovaScreen (NVS) G Protein-Coupled Receptor Assay for human Leukotriene B4 Receptor 1 (LTB4-BLT1) (AID 2283271). The essentials:
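Cell-free human neutrophil receptor preparation, 1 h exposure, radioligand binding read by filter scintillation counting. Single 25 uM duplicate screen, then concentration series topping at 50 uM; binding loss scored against DMSO baseline.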

Assay [12] deals with Type-1 angiotensin II receptor (Homo sapiens) (UniProt P30556). Nature of the assay: NVS_GPCR_hAT1: NovaScreen (NVS) G Protein-Coupled Receptor Assay for human Angiotensin II receptor type 1 (AT1) (AID 2283263). The essentials:
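Hits from a 25 uM duplicate screen (threshold e.g. 30% inhibition) were run in concentration-response with 50 uM top concentration. Displacement of specific radioligand from KAN-TS membrane preparations measured after 3 h by filter scintillation, DMSO as baseline.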

Assay [13] concerns the target Beta-2 adrenergic receptor (Homo sapiens) (UniProt P07550). The assay can be described thus: NVS_GPCR_hAdrb2: NovaScreen (NVS) G Protein-Coupled Receptor Assay for human Adrenergic, Beta 2 Receptor (Adrb2) (AID 2283261). The essentials: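 Compounds screened in duplicate at 25 uM, then actives in concentration series. Human beta-2 receptor from CHO material, cell-free; radioligand displacement after 1 h measured by filtration and scintillation against DMSO baseline.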

Assay [14] addresses Muscarinic acetylcholine receptor M2 (Homo sapiens) (UniProt P08172). The assay can be described thus: NVS_GPCR_hM2: NovaScreen (NVS) G Protein-Coupled Receptor Assay for human Muscarinic, M2 Receptor (AID 2283273). The essentials: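 Filter-based radiodetection read bound radioligand 1 h after dosing CHO-derived membrane protein. Single-concentration duplicates (25 uM) first, then concentration-response for actives; signal loss versus DMSO scored.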

The target of assay [15] is human Muscarinic, M4 Receptor, CHRM4 (gene 1132) (UniProt P08173). Nature of the assay: NVS_GPCR_hM4: NovaScreen (NVS) G Protein-Coupled Receptor Assay for human Muscarinic, M4 Receptor (AID 2283274). Put shortly: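 Filter-based scintillation counting of radioligand bound to CHO-expressed human M4 preparations after 1 h; loss of signal fitted versus DMSO. Initial duplicate testing at 25 uM, concentration-response follow-up for actives.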

Assay [16] has as its target human Endothelin Receptor Type B (ETB), EDNRB (gene 1910) (UniProt P24530). The assay can be described thus: NVS_GPCR_hETB: NovaScreen (NVS) G Protein-Coupled Receptor Assay for human Endothelin Receptor Type B (ETB) (AID 2283267). The essentials:
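Filter-based scintillation readout of radioligand displacement, 4 h, using membranes from human astrocytoma cells. Actives from a 25 uM duplicate screen were retested in concentration-response (top 50 uM) relative to DMSO baseline.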

In assay [17] the target is human Purinergic Receptor P2Y, P2RY1 (gene 5028) (UniProt P47900). Nature of the assay: NVS_GPCR_hPY2: NovaScreen (NVS) G Protein-Coupled Receptor Assay for human Purinergic Receptor P2Y (AID 2283281). The essentials: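 Filtration scintillation readout of radioligand displacement on U937 extract, measured 1 h post-dosing. Single 25 uM duplicate screen, then singleton concentration series to 50 uM for chemicals passing threshold; DMSO as baseline.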

Sequence of human Neurotensin Receptor (NTS), NTSR1 (gene 4923) (P30989 whole entry, looked up): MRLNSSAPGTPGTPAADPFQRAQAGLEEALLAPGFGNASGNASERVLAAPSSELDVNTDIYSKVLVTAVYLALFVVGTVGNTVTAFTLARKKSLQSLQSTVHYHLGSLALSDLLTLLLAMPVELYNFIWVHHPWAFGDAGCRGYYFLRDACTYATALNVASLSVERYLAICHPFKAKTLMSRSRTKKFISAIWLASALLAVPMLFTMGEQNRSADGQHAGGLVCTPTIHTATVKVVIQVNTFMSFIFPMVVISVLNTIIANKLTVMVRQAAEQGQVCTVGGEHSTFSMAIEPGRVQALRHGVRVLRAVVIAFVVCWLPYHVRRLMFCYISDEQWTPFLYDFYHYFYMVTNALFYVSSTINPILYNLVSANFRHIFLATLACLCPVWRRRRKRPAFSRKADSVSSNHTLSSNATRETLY
Sequence of human Opioid Receptor Delta 1 (Opiate D1), OPRD1 (gene 4985) (P41143 whole entry, looked up): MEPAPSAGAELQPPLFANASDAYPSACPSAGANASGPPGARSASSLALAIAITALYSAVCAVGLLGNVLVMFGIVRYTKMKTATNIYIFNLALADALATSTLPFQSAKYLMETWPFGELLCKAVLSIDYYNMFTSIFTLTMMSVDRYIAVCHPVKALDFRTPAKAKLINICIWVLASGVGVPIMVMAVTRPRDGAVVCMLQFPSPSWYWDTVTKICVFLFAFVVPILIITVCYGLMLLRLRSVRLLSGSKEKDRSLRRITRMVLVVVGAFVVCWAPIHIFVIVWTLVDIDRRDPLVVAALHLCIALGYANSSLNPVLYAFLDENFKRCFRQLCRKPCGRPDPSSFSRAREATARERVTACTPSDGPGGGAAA
Sequence of Muscarinic acetylcholine receptor M1 (Homo sapiens) (P11229 whole entry, looked up): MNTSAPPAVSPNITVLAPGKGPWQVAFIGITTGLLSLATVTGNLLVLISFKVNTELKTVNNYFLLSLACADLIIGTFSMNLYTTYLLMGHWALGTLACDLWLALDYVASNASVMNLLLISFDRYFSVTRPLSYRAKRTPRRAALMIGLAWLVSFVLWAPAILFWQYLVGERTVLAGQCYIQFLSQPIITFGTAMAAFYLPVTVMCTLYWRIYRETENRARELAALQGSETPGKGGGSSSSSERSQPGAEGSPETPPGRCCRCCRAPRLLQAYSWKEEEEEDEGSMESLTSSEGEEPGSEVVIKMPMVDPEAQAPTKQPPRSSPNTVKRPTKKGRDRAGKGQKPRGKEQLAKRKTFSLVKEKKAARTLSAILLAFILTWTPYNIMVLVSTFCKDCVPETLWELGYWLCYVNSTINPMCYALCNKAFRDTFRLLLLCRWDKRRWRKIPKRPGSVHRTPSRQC
Sequence of human Histamine 1 Receptor (H1), HRH1 (gene 3269) (P35367 whole entry, looked up): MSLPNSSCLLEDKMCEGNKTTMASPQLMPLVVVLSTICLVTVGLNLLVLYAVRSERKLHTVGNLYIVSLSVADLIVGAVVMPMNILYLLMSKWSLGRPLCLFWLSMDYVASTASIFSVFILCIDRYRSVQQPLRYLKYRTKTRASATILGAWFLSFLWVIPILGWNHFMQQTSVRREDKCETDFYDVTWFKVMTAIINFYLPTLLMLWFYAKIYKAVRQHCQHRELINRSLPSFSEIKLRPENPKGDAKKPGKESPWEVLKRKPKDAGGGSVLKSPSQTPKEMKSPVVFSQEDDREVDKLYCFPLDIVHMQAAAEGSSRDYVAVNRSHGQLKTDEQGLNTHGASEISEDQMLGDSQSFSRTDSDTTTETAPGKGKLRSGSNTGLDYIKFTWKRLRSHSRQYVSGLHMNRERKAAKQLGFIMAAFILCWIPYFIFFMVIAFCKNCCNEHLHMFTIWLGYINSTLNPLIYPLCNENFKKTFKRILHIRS
Sequence of D(1A) dopamine receptor (Homo sapiens) (P21728 whole entry, looked up): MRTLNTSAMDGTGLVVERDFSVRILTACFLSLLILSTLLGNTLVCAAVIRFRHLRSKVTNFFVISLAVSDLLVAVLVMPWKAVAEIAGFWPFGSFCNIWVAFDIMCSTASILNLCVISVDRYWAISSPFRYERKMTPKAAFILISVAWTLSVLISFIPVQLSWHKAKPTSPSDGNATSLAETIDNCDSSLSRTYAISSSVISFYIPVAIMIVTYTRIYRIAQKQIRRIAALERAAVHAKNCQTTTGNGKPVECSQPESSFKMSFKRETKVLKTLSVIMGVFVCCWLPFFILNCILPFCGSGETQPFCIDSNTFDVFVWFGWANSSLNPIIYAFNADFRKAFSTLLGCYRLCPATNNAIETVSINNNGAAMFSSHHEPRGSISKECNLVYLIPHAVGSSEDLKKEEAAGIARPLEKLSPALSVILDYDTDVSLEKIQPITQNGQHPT
Sequence of Type-1 angiotensin II receptor (Homo sapiens) (P30556 whole entry, looked up): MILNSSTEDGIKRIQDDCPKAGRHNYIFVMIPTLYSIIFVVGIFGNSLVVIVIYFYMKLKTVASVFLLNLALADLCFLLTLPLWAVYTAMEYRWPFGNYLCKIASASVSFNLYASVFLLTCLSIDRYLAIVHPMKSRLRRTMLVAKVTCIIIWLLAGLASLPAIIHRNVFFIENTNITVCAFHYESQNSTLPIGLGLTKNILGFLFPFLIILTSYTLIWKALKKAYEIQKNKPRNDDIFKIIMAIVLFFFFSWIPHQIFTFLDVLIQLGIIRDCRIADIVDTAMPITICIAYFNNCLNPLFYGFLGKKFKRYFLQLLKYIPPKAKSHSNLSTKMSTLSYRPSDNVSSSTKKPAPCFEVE
Sequence of human Neuropeptide Receptor Y1 (NPY1), NPY1R (gene 4886) (P25929 whole entry, looked up): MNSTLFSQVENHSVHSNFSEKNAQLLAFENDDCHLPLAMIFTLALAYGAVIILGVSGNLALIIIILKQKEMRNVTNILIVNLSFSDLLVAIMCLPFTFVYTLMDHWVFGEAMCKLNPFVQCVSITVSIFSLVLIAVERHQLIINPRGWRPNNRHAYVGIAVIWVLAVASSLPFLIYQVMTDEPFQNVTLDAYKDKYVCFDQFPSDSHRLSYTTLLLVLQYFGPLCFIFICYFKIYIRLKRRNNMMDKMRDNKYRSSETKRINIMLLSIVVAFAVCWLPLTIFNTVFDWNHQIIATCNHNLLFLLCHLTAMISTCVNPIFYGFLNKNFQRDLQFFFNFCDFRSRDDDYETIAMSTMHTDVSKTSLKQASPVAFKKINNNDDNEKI
Sequence of human Dopamine Receptor D2 (DRD2), DRD2 (gene 1813) (P14416 whole entry, looked up): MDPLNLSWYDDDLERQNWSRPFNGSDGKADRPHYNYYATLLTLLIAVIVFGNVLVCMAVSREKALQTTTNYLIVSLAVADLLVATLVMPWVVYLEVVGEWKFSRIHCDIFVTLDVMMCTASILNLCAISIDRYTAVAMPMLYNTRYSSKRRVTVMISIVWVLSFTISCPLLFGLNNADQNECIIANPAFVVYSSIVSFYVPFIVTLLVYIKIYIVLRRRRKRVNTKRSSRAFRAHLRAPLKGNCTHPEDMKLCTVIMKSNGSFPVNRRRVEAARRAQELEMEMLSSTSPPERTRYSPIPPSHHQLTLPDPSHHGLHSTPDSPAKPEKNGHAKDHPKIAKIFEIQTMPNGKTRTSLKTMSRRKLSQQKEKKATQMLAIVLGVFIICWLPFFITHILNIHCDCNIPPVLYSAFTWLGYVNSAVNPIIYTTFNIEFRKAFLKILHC
Sequence of Muscarinic acetylcholine receptor M3 (Homo sapiens) (P20309 whole entry, looked up): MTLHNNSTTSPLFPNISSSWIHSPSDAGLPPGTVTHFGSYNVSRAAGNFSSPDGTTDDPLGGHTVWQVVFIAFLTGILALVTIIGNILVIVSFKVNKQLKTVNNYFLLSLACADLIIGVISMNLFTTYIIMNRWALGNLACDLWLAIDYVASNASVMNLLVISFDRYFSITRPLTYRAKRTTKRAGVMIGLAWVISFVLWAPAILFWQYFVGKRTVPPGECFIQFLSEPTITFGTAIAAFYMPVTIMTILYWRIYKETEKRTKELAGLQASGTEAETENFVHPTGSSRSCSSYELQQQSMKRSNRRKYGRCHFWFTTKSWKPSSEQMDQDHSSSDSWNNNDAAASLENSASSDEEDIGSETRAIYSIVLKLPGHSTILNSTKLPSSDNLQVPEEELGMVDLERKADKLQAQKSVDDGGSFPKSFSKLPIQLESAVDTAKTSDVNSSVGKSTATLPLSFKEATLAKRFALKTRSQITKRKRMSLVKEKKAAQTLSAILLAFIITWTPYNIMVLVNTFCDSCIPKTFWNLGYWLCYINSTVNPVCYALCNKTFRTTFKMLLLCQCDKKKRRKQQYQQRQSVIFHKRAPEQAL
Sequence of human Leukotriene B4 Receptor 1 (LTB4-BLT1), LTB4R (gene 1241) (Q15722 whole entry, looked up): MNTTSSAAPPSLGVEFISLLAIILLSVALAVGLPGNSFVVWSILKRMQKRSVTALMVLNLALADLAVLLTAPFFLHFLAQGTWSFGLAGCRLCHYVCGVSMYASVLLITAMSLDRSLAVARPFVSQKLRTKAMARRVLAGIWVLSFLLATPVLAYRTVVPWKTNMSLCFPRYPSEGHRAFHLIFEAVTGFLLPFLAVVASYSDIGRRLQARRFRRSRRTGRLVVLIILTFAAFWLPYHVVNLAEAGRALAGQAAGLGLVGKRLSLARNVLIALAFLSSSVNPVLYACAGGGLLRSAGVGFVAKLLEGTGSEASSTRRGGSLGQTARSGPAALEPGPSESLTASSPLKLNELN
Sequence of Beta-2 adrenergic receptor (Homo sapiens) (P07550 whole entry, looked up): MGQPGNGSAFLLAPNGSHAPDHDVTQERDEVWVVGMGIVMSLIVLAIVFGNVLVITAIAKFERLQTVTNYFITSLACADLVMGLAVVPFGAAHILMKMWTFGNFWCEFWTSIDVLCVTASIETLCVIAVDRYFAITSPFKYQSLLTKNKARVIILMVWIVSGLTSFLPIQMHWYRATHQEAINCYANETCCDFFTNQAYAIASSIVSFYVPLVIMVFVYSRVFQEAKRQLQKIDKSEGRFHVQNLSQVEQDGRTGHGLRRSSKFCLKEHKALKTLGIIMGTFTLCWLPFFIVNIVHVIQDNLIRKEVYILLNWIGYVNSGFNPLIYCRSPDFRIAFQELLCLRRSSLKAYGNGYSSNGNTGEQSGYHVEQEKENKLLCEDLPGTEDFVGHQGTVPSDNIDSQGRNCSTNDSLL

In the case of `CCOC(=O)COc1cc(-n2ncc(C(F)(F)F)c(C)c2=O)c(F)cc1Cl`, the call in [1] was inactive.
Turning to `CC1(C)C(C=C(Cl)Cl)C1C(=O)OCc1cccc(Oc2ccccc2)c1` (stereo not given), the molecule was classed as inactive in [2].
Turning to `O=C(c1ccc(O)cc1O)c1ccc(O)cc1O`, in assay [3], the result was inactive. The AC50 (as a rule, the midpoint of the concentration-response curve, whichever way the signal moves) in assay [4] is 18.5 µM (active).
As to `CCOC(=O)NCCOc1ccc(Oc2ccccc2)cc1`, the molecule was classed as inactive in assay [5].
For `COC(=O)c1ccc(CNS(C)(=O)=O)cc1S(=O)(=O)NC(=O)Nc1nc(OC)cc(OC)n1`, the molecule was classed as inactive in [6].
`C[C@]12CC[C@@H]3c4ccc(O)cc4C[C@@H](CCCCCCCCCS(=O)CCCC(F)(F)C(F)(F)F)[C@H]3[C@@H]1CC[C@@H]2O` (stereo not given in full): the call in assay [7] was inactive.
Take `S=C([S-])NCCNC(=S)[S-].[Mn+2]`: the molecule was classed as inactive in [8], in assay [1] and in [6]. Moreover, the AC50 in assay [9] was 13.3 µM (active).
`Cc1nn(C)c(Oc2ccccc2)c1C=NOCc1ccc(C(=O)OC(C)(C)C)cc1`: the molecule was called inactive in assay [9] and in assay [10].
Turning to `CCCCOC(=O)C(C)Oc1ccc(Oc2ccc(C(F)(F)F)cn2)cc1` (stereo not given), the AC50 in assay [5] is 12.1 µM (active).
Regarding `COC(=O)c1ccccc1C(=O)O`, in assay [6], the call was inactive.
Turning to `O=C(O)C1(C(=O)Nc2ccc(Cl)cc2Cl)CC1`, in assay [11], the result was inactive.
On to `COCCO`, for which the molecule was classed as inactive in assay [12].
Consider `Oc1ccc(C(c2ccc(O)cc2)C(Cl)(Cl)Cl)cc1`, for which the molecule was classed as inactive in assay [13], in assay [11], in [7] and in assay [10]. The AC50 in assay [8] was 25 µM (active); in assay [2], 6.83 µM (active); in assay [5] it was 6.79 µM (active); in assay [14], 4.96 µM (active); in assay [15], 6.62 µM (active); in [4] it was 5.12 µM (active).
For the molecule `CC(C)CCCCCCc1ccc(O)cc1`, the half-maximal activity concentration (AC50) in assay [2] was 25 µM (active). In addition, the result in assay [4] was inactive.
In the case of `C#C[C@]1(O)CC[C@H]2[C@@H]3CCC4=CC(=O)CC[C@@H]4[C@H]3CC[C@@]21CC`, the molecule was called inactive in [16].
Take `CCNc1nc(N)nc(Cl)n1`: the molecule was called inactive in assay [1].
On to `COC(=O)c1ccccc1S(=O)(=O)NC(=O)Nc1nc(OC(F)F)cc(OC(F)F)n1`, for which the molecule was called inactive in assay [13].
Take `CCCCCCC(C)OC(=O)COc1nc(F)c(Cl)c(N)c1Cl` (stereo not given): the call in assay [12] was inactive. Moreover, the AC50 in assay [2] was 25 µM (active).
For the molecule `O=C(O)c1ccccc1`, in assay [17], the outcome was inactive.
